Inconclusive results are not listed. Where a call stands in place of a potency, no number is given. Calls of active or inactive are those of the source. Calls come from the whole dose curve; as a rule, active = well fitted inhibition curve with a large enough effect; inconclusive = small, poorly fitted or top-dose-only effect; inactive = no such curve, though single readings can be large or run the other way.
The compounds below were run on Zika virus NS2B-NS3 protease (linked construct) (assay: Primary screen NINDS Rhodamine qHTS for Zika virus inhibitors (AID 1347160; note: nearly all actives have a fitted effect of over 55% in size)). Details: purified NS2B-NS3 protease, Rhodamine110 substrate fluorescence; series mostly up to 57.1 µM.
Outline: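 Purified NS2B-NS3 protease with the NS2B hydrophilic domain joined by a flexible linker (25 nM) in 10 mM Tris-HCl pH 8.0, 0.01% Tween 20, preincubated 15 min at RT with compound; Rhodamine110 peptide substrate 1.5 µM; fluorescence change over 15 min; 4-parameter Hill fit.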

Compound | Potency
Cc1nc(N2CCN(C(=O)c3ccco3)CC2)c2c3c(sc2n1)CCCC3 | inactive
CC(C)c1cccc(C(C)C)c1NC(=O)Nc1ccc(Sc2ccc([N+](=O)[O-])cc2)cc1 | inactive
C=C1[C@@H](OC(C)=O)CC[C@@]2(C)[C@@H](OC(C)=O)[C@H](OC(C)=O)C3=C(C)C[C@H](OC(=O)C(C)CC)[C@@H]([C@@H](OC(C)=O)[C@H]12)C3(C)C (some centres undefined) | inactive
Nc1ncnc2c1nc(Cl)n2C1OC2COP(=O)(O)OC2C1O (centres undefined) | inactive
COc1cc(C2OC(c3ccc(OC)c(OC)c3)C(C)C2C)ccc1O (centres undefined) | inactive
O=C1NC(=O)C(c2cnc3ccccn23)=C1c1cn2c3c(cc(F)cc13)CN(C(=O)N1CCCCC1)CC2 | inactive
C/C(=C\CCC(C)C1=CCC2(C)OC3=C(CC12)C(=O)C(O)CC3)CO (centres undefined) | inactive
CC(=O)O[C@@H]1CC2C(C)(C)C(=O)C=C[C@]2(C)C2CC[C@@]3(C)[C@H](c4ccoc4)OC(=O)[C@H]4O[C@]43[C@@]21C (some centres undefined) | inactive
C/C=C(/C)C(=O)OC1C=C2C3C(C)C(C)C(OC(=O)C(C)C(C)O)CC3(C)CCC2(C)C2(C)CC(OC(C)=O)C3C(C)(C)C(O)C(=O)CC3(C)C12 (centres undefined) | inactive
O=C(Nc1ccc(CN2CCOCC2)cc1)c1ccc(-c2cccc(Cl)c2)o1 | inactive
C[C@H]1CC[C@@]2(OC1)O[C@H]1CC3C4CC[C@H]5C[C@@H](O)CC[C@]5(C)C4=CC(=O)[C@]3(C)[C@H]1[C@@H]2C (some centres undefined) | inactive
CO[C@H]1O[C@@H]2O[C@@]3(C)CCC4[C@H](C)CCC([C@H]1C)[C@]42OO3 (some centres undefined) | inactive
O=C(Nc1cc(C(F)(F)F)ccc1N1CCCCC1)c1ccncc1 | inactive
C#CCOc1ccc2c(c1)c(-c1ccc(C(C)C)cc1)nc(=O)n2C(C)C | inactive
CCOC(=O)c1cnn(-c2ccccc2)c1NC(=O)c1cc2nc(-c3ccco3)cc(C(F)(F)Cl)n2n1 | inactive
CC(C)C[C@@H](N)C(=O)N[C@H]1C(=O)N[C@@H](CC(N)=O)C(=O)N[C@H]2C(=O)N[C@H]3C(=O)N[C@H](C(=O)N[C@H](C(=O)O)c4cc(O)cc(O)c4-c4cc3ccc4O)[C@H](O)c3ccc(c(Cl)c3)Oc3cc2cc(c3O[C@@H]2O[C@H](CO)[C@@H](O)[C@H](O)[C@H]2O[C@H]2C[C@](C)(N)[C@H](O)[C@H](C)O2)Oc2ccc(cc2Cl)[C@H]1O | inactive
C=C1C(=O)O[C@@H]2[C@H]3C(C)=CC(=O)C3=C(C)CC[C@@H]12 | inactive
C=C[C@@]1(C)C=C2C(=O)C(O)=C3[C@](C)(C(=O)O)CC[C@@H]4C[C@]34[C@]2(O)C(=O)C1 | inactive
CC1CCC/C=C/C(=O)c2c(O)cc(O)cc2CC(=O)O1 (centres undefined) | inactive
COC(=O)/C=C/C=C/C(=O)OC1C=C2COC(=O)C2(O)C2(C)CCCC(C)(C)C12 (centres undefined) | inactive

Compound | Potency
C=C(C(=O)OC[C@H]1O[C@@H](OC(=O)/C=C/c2ccccc2)[C@H](O)[C@@H](O)[C@@H]1O)C(O)CO (some centres undefined) | inactive
NC(=O)N1CCC(CC(=O)N2CCC(C3c4ncc(Br)cc4CCc4cc(Cl)cc(Br)c43)CC2)CC1 (centres undefined) | inactive
COc1cc2c(cc1OC(C)C)[C@H](c1ccc(Cl)cc1)N(c1ccc(N(C)CC3CCC(N4CCN(C)C(=O)C4)CC3)cc1)C(=O)C2 (some centres undefined) | inactive
COc1ccc(N(C(=O)Nc2c(C)cccc2C)c2cc(Nc3ccc(N4CCN(C)CC4)cc3)ncn2)c(OC)c1 | inactive
CS/C=C/C(=O)O[C@@H]1CCC2=CC(=O)C(=C(C)C)C[C@]2(C)[C@H]1C | inactive
COc1cc(C(=O)NC(=S)Nc2cccc(NC(=O)c3ccccc3)c2)cc(OC)c1OC | inactive
C/C=C(\C)C(=O)O[C@@H]1[C@@H](C)[C@]2(O)[C@@H]3C=C(C)C(=O)[C@H]3CC(CO)=C[C@H]2C2C(C)(C)[C@@]21OC(=O)C(C)CC (some centres undefined) | inactive
C=C1CC[C@H]2C(=C)CC[C@H]3C(=C)C(=O)O[C@@H]3[C@@H]12 | inactive
CC(=O)O[C@@]12CO[C@@H]1C[C@H](O)[C@@]1(C)C(=O)[C@H](O)C3=C(C)[C@@H](OC(=O)[C@H](O)[C@@H](NC(=O)OC(C)(C)C)c4ccccc4)C[C@@](O)([C@@H](OC(=O)c4ccccc4)C12)C3(C)C (some centres undefined) | inactive
C/C=C/C=C/C(=O)O[C@@H]1C=C2COC(=O)[C@]2(O)[C@@]2(C)CCCC(C)(C)[C@H]12 | inactive
CC(C)(C)c1ccc(C(=O)Nc2cn3cc(-n4ccnc4)ccc3n2)cc1 | inactive
O=C(Nc1ccc(N2C(=O)[C@@H]3[C@H](C2=O)[C@@H]2C=C[C@H]3C2)c(Cl)c1)c1ccccn1 | inactive
Cc1nc2cc(C(=O)NCc3ccccn3)nn2c(C)c1Cc1cccc(Cl)c1 | inactive
CNC(=O)c1ccc2c(c1)CCO[C@H]2CCN1CCN(c2ccc(OC)cc2)CC1 | inactive
CN(C)C(=O)COC(=O)c1cc(-c2ccc(C3CCNCC3)cc2)c2ccc(-c3ccc(C(F)(F)F)cc3)cc2c1 | inactive
C=C1C(=O)O[C@@H]2/C=C(\CO)CC/C=C(/C=O)C[C@H](O)[C@@H]12 | inactive
COc1cc(OC)c(NC(=O)c2ccc(Cc3cc4c(cc3C)C(C)(C)CCC4(C)C)o2)c(OC)c1 | inactive
CC(=O)OC1CC(C)C2(CCC3(CC(=O)OC3O)O2)C2(C)CCCC(C)(C)C12 (centres undefined) | inactive
Cc1cc2c(cc1N1C(=O)c3cccc4c(CCCO)ccc(c34)C1=O)n(C)c(=O)n2C | inactive
